Potency and affinity values are given separately. Values without a mark were called inactive. The rule behind the calls is not given here.
Assay: toxicity to human HeLa cells – cell-based, 48 h, plate reader, cherry-picks, cytotoxicity control, dose response (AID 504942)
Conditions: series mostly up to 38 µM; activity change, negative = toxicity: at the top concentration

Structure (SMILES) | activity change, negative = toxicity [%]
CCOC(=O)N1CCN(c2ccc(Cl)cc2)CC1 | 8.67
CCOC(=O)/C=C(\C)Sc1cc(=O)oc2ccccc12 | 26.4
N#CC(c1ccc(Cl)cc1)c1ncc(C(F)(F)F)cc1Cl (stereo not given) | -7.56
COC(=O)c1ccc(OC(=O)c2ccco2)cc1 | -5.76
O=[N+]([O-])c1ccc(N2CCCC2)nc1 | -11.1
O=CNC1(c2ccccc2)CCCCC1 | 4.94
COC(=O)c1cc(-c2ccc(OC)cc2)on1 | -7.79
CO/N=C/c1cn(-c2ccc(Cl)cc2)nn1 | 0.942
N#CC(c1ccc(Cl)nn1)c1ccccc1Cl (stereo not given) | -11.4
O=[N+]([O-])c1ccc(N2CCCCC2)nc1 | 7.32
O=C1C2C3C=CC(C4CC34)C2C(=O)N1Cc1ccco1 (stereo not given) | -3.39
N#CC(c1cccc(Cl)c1)c1ncc(C(F)(F)F)cc1Cl (stereo not given) | -0.874
CC(C)N=C(NC#N)SCc1ccccc1F | -3.1
O=CN(c1ccccc1)c1ccc2ccccc2c1 | 0.446
CCCCCC1CC(COc2ccccc2)OC1=O (stereo not given) | -6.43
Cc1ccc(S(=O)(=O)NCCC(C)C)cc1[N+](=O)[O-] | -2.78
O=C(NC1CCCCCCC1)c1cccc(Cl)c1 | -9.91
N#Cc1cc([N+](=O)[O-])ccc1N1CCCC1 | 0.911
Nc1ccc(OCc2ccccc2)cc1[N+](=O)[O-] | -12.8
O=C1C=C(c2cc(F)ccc2F)C[C@@H](c2ccc(F)cc2)C1 | -14.1
Clc1ccc2scc(CN3CCCCC3)c2c1 | -6.78
O=C(NC1CCS(=O)(=O)C1)c1cccc(Br)c1 (stereo not given) | -10.4
O=C(NC1CCSC1)c1cccc(Cl)c1 (stereo not given) | 0.981
Cc1cc(S(=O)(=O)NCC2CC2)c(Cl)cc1Cl | 7.44
CCOc1ccc(-n2cccc2C=O)cc1 | 9.37
OC(c1cccc(Cl)c1)c1nccc2ccccc12 (stereo not given) | 13.8
CCOC(=O)c1ccc(-c2ccc(C=O)o2)cc1 | -9.6
O=C(NC1CCCC1)c1cccc(Cl)c1 | -3.45
O=C(c1cccc([N+](=O)[O-])c1)N1CC2C3C=CC(C3)C2C1 (stereo not given) | 8.14
CCC(C)NS(=O)(=O)c1ccc(OC)c(Cl)c1Cl (stereo not given) | -0.92

Reference: PubChem BioAssay AID504942 (Broad Institute, 2011)
